The values below come from PubChem BioAssay AID686978 (National Center for Advancing Translational Sciences (NCATS), 2013).

The structures appear in SMILES notation. About 64,000 (15%) of roughly 420,000 compounds were called active. Roughly 27% stayed inconclusive and do not appear here. The call rests on the fitted dose curve; in most records, active means well fitted inhibition curve with a large enough effect; inconclusive means small, poorly fitted or top-dose-only effect; inactive means flat fitted curve, though single readings scatter. Only a sample is shown. A call without a number means that no potency is given here.
Potency means the concentration at half of the fitted maximal effect.

The test is described as follows: qHTS for Inhibitors of human tyrosyl-DNA phosphodiesterase 1 (TDP1): qHTS in cells in absence of CPT. Further: nearly all actives have a fitted effect of over 55% in size. Conditions: DT40 Tdp1-/- hTDP1 cells, no CPT, ATP luminescence, 48 h; activity change, negative = growth inhibition: at 46.2 µM (top of the series). Summed up:
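DT40 Tdp1-/-;hTDP1 cells, no CPT (DMSO vehicle only), 400 cells/well; compounds pin-transferred; ≥48 hr, 37 °C; CellTiter-Glo 30 min RT dark, luminescence read.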
Regarding `COCCCn1c(SCC(=O)NC2CCCC2)nnc1-c1ccccc1`, the Potency result is “inactive”.

In the case of `O=C(O)C1CCCCC1C(=O)Nc1ccc(Cl)cc1` (stereo not given), the Potency entry was “inactive”.

`COc1ccc(CCNC(=O)CN2C(=O)CCSc3ccccc32)c(OC)c1`: the Potency entry is “inactive”.

For the molecule `CN(C)S(=O)(=O)c1ccc(N/C=C(\[N+](=O)[O-])S(=O)(=O)c2ccccc2)cc1`, the Potency entry is “inactive”.

In the case of `CC(=O)C[C@@H](O)CC(=O)[C@H]1OC(=O)CCCCCCc2ccccc21`, the Potency entry is “inactive”.

With `O=S(=O)(NCCc1ccncc1)c1ccccc1`, the Potency result was “inactive”.

Regarding `COc1ccc(N2CCN(C(C)=C3C(=O)c4ccccc4C3=O)CC2)cc1`, the Potency result is “inactive”.

As to `CCOC(=O)c1ccc(Nc2cc(C)nc3nc(C)nn23)cc1`, the Potency result is “inactive”.

As for `COc1ccc(-c2noc(CCC(=O)N3CCN(c4cccc(C)c4)CC3)n2)cc1`, the Potency was 13 µM (active).

For the molecule `CCCc1nc2ccccc2c(=O)n1/N=C/c1ccc(O)c(O)c1`, the Potency is 16.4 µM (active).

For `CC(=O)Nc1cccc(-c2ccnc3c2CC(C)(C(=O)NCc2ccco2)O3)c1` (stereo not given), the Potency was 2.91 µM (active).

With `COc1ccc(C(=O)NN(C)c2nc(-c3ccccc3)cc(C)c2S(C)(=O)=O)cc1`, the Potency is 18.4 µM (active).

For `COc1ccccc1CC(NC(C)=O)C(=O)NC1CCN(C(=O)Nc2ccccc2Cl)CC1` (stereo not given), the Potency result is “inactive”.

Regarding `COc1cc2[nH]c(=S)n(CCN3CCCCC3C)c(=O)c2cc1OC` (stereo not given), the Potency entry was “inactive”.

As to `Cc1ccc2nc(COc3cccc(NC(=O)c4ccccc4Cl)c3)cc(=O)n2c1`, the Potency result was “inactive”.

As to `O=C(Nc1nnc(-c2ccccc2F)s1)c1ccccc1F`, the Potency entry is “inactive”.

For the molecule `CCOc1ccc2nc(SC(CC)C(=O)Nc3cc(C)on3)sc2c1` (stereo not given), the Potency was 18.4 µM (active).

On to `O=C(/C=C/c1cc2c(cc1Br)OCO2)NCc1ccc(Cl)cc1`, for which the Potency entry was “inactive”.

In the case of `Cc1ccc2c(c1)c1ncn(Cc3ccc(F)cc3)c(=O)c1n2C`, the Potency entry was “inactive”.

Consider `CSc1ncc(C(=O)NCc2ccccc2Cl)c(C(F)(F)F)n1`, for which the Potency entry was “inactive”.

For the molecule `Cc1ccc(-n2ncc(C(=O)NC3CC3)c2C2CCN(C(=O)OC(C)(C)C)CC2)c(C)c1`, the Potency result was “inactive”.

For `COc1ccc(C)cc1NC(=O)CN(C)S(=O)(=O)c1ccc2c(c1)n(C)c(=O)c(=O)n2C`, the Potency entry is “inactive”.

Regarding `Cc1cccc(N2CCN(C(=O)c3ccc(Nc4nc5ccccc5n5nnnc45)cc3)CC2)c1C`, the Potency entry was “inactive”.

As to `COc1cc(OC)c2c(c1)OC(=O)CC2c1cc(OC)c(OC)c(OC)c1` (stereo not given), the Potency result was “inactive”.

Consider `CCCNC(=O)C1(C)CCN(C(=O)c2cc(F)ccc2C)C1` (stereo not given), for which the Potency result was “inactive”.

Turning to `COc1ccc(/C=C(\NC(=O)c2ccc(OCC(C)C)cc2)C(=O)OCc2ccco2)cc1`, the Potency was 16.4 µM (active).

As to `CCO/N=C(/C)c1c(O)cc(-c2ccccc2)n(-c2ccccc2)c1=O`, the Potency result was “inactive”.

Consider `Cc1c(Cl)cccc1NC(=S)NCC(O)c1ccccc1` (stereo not given), for which the Potency entry is “inactive”.

As to `CCOC(=O)CCNC(=O)N1CCCC(C(=O)c2ccccc2SC)C1` (stereo not given), the Potency result was “inactive”.

For `COc1ccc2oc(=N)c(C(=O)Nc3ccc(Br)cc3)cc2c1`, the Potency result was “inactive”.

Take `C[C@H]1CN([C@@H](C)CO)C(=O)CCCn2nncc2CO[C@@H]1CN(C)S(=O)(=O)c1cccc(C#N)c1`: the Potency entry was “inactive”.

For the molecule `COc1cccc(CN2CCN(Cc3ccc4cccc(F)c4n3)CC2CCO)c1` (stereo not given), the Potency entry was “inactive”.

As to `Cc1ccc(NC(=O)CN(C)C(=O)COC(=O)c2nccnc2N)cc1`, the Potency result was “inactive”.

In the case of `O=C(CS(=O)(=O)Cc1ccccc1)Nc1cccnc1`, the Potency result was “inactive”.

Regarding `COc1ccccc1C(=O)NNC(=O)c1ccc(NC(=O)c2ccccc2)cc1`, the Potency result is “inactive”.

Turning to `Cc1cccc(COc2ccccc2/C=N/Nc2ccc([N+](=O)[O-])cc2)c1`, the Potency was 20.6 µM (active).

For the molecule `COc1cc(=O)n2c(c1C(=O)NCc1ccco1)CCN(Cc1ccccc1)CC2`, the Potency entry is “inactive”.

In the case of `CCOC(=O)CN/C=C(\C#N)c1ccc(F)cc1`, the Potency result is “inactive”.

On to `Cc1cccnc1NC(=O)Cn1c(=O)oc2ccccc21`, for which the Potency result is “inactive”.

As for `COc1cccc2cc(S(=O)(=O)c3ccc(C)cc3)/c(=N/NS(=O)(=O)c3ccc(C)cc3)oc12`, the Potency entry was “inactive”.

In the case of `CC1=C(C(=O)N(C)C)CC(CC(=O)NCCN2CCOCC2)C(=O)N1Cc1ccccc1` (stereo not given), the Potency entry is “inactive”.

As for `Cc1nn(Cc2ccccc2)c2c1C(c1ccccc1)C(C#N)=C(N)O2` (stereo not given), the Potency was 25.9 µM (active).

For the molecule `CSc1nnc2c(n1)OC(c1cn(C)c3ccccc13)N(C(C)=O)c1ccccc1-2` (stereo not given), the Potency result was “inactive”.

For `O=C(CSc1ccc(-c2cccs2)nn1)Nc1ccccc1F`, the Potency entry is “inactive”.

Regarding `Cc1ccccc1NC(=O)CN1C(=O)N/C(=C\c2cccn2-c2cccc(C(=O)O)c2)C1=O`, the Potency entry was “inactive”.

Regarding `COc1cccc2[nH]c(C(=O)NCCc3ccccc3)cc12`, the Potency result was “inactive”.

As to `O=c1c2ccccc2nc2n1C(CSCc1ccccc1)CS2` (stereo not given), the Potency is 6.51 µM (active).

Regarding `Cc1ccccc1S(=O)(=O)Cc1ccc(C(=O)NCCN2CCCCC2C)o1` (stereo not given), the Potency result was “inactive”.

On to `O=C1N/C(=C/c2cccs2)C(=O)N1Cc1ccc(F)cc1`, for which the Potency entry was “inactive”.

`OCCC1CN(Cc2cccn2-c2nccs2)CCN1CCc1ccccc1` (stereo not given): the Potency result is “inactive”.

On to `CC(NS(=O)(=O)c1ccc(Br)cc1)C(=O)NCC1CCCO1` (stereo not given), for which the Potency entry was “inactive”.

On to `Cc1ccc(NC(=O)CCNS(=O)(=O)c2ccc3c(c2)oc(=O)n3C)cc1C`, for which the Potency entry was “inactive”.

As to `Cc1cccc(-c2nc(SCC(=O)Nc3cc(C)on3)c3c(=O)n(C)c(=O)n(C)c3n2)c1`, the Potency entry was “inactive”.

Regarding `COc1ccccc1-c1nc(C#N)c(N2CCC(C(N)=O)CC2)o1`, the Potency result is “inactive”.

As for `O=S1(=O)CCN(Cc2ccccc2)CC1`, the Potency entry is “inactive”.

For the molecule `Fc1ccc(/C=N/Nc2nc(-c3cccnc3)nc3ccccc23)cc1`, the Potency was 16.4 µM (active).

On to `CC/C(O)=C1\C(=O)CC(C)(C)CC1=NCCc1nc2ccccc2[nH]1`, for which the Potency is 20.6 µM (active).

On to `COc1cccc(/C=C/c2ccc3ccccc3n2)c1OC(C)=O`, for which the Potency is 16.4 µM (active).

For the molecule `CCOC(=O)c1ccc(NC(=O)CC2C(=O)N(c3cccc(OC)c3)C(=O)N2C2CCCCC2)cc1` (stereo not given), the Potency is 20.6 µM (active).

For `N#Cc1ccc(OCCN2C(=O)NC3(CCSC3)C2=O)cc1` (stereo not given), the Potency result was “inactive”.

In the case of `O=C(CCNS(=O)(=O)c1ccccc1)NCCSc1ccc(Br)cc1`, the Potency result is “inactive”.

With `O=C(NCCN1C(=O)C2C3C=CC(C3)C2C1=O)Nc1ccccn1` (stereo not given), the Potency entry is “inactive”.

With `C/C=C/C=C/C(=O)OCC(=O)Nc1ccc(Cl)cc1`, the Potency entry is “inactive”.

For the molecule `COc1ccc(N2CC(C(=O)N[C@@H](C)C(=O)N3CCCCC3)CC2=O)cc1` (stereo not given in full), the Potency entry was “inactive”.

In the case of `C/C(=N/NC(=O)CC(=O)N/N=C(\C)c1ccc([N+](=O)[O-])cc1)c1ccc([N+](=O)[O-])cc1`, the Potency result was “inactive”.
